Measurements reported in PubChem BioAssay (EPA / NIEHS).
Activity calls are given as the source filed them. How the source made its calls: active means hit-call score of the fitted dose curve at least 0.9, where 1 is the maximum; inactive means score below 0.9.

What was measured:
[1] = ATG_ISRE_CIS: Attagene CIS-FACTORIAL HepG2 Assay for human Interferon Regulatory Factor 1 (IRF1) binding to an Interferon-Stimulated Response Element (ISRE) (AID 2282948); details: HepG2 ISRE cis-reporter (Attagene), mRNA transcription readout; actives raise or lower the signal
Outline: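 Endogenous transcription factor activity read as reporter transcript abundance via RT-PCR and capillary electrophoresis. HepG2 cells transiently transfected, 24 h chemical exposure. Gain or loss fitted against DMSO baseline.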

[2] = ATG_M_32_CIS: Attagene CIS-FACTORIAL HepG2 Assay for M32 Transcription Factor (Internal Marker) (AID 2282949); details: HepG2 Attagene cis-factorial M32 reporter, mRNA; actives raise or lower the signal;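 further: background control marker of the multiplexed CIS panel rather than a real target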
Outline: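 Transient MRTU transfection of HepG2; 24 h compound treatment; TriZol RNA, oligo(dT) RT, reporter PCR, 6-FAM primer extension, HpaI cut, CE. Gain/loss of signal vs DMSO.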

[3] = ATG_M_06_CIS: Attagene CIS-FACTORIAL HepG2 Assay for M06 Transcription Factor (Internal Marker) (AID 2282950); details: HepG2 Attagene CIS-FACTORIAL M06 internal marker reporter; actives raise or lower the signal
Outline: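 Terse: HepG2, transient MRTU transfection (FuGene 6), 24 h dosing; total RNA, oligo(dT) RT, PCR, FAM label, HpaI cut, capillary electrophoresis; bidirectional fit vs DMSO baseline; background-control endpoint.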

[4] = target: Hypoxia-inducible factor 1-alpha (Homo sapiens) (UniProt Q16665); assay: ATG_HIF1a_CIS: Attagene CIS-FACTORIAL HepG2 Assay for human Hypoxia Inducible Factor 1 (HIF1A) (AID 2282951); details: HepG2 Attagene cis-factorial HIF1a reporter transcription; actives raise or lower the signal
Chain of Hypoxia-inducible factor 1-alpha (Homo sapiens) (Q16665 whole entry, looked up): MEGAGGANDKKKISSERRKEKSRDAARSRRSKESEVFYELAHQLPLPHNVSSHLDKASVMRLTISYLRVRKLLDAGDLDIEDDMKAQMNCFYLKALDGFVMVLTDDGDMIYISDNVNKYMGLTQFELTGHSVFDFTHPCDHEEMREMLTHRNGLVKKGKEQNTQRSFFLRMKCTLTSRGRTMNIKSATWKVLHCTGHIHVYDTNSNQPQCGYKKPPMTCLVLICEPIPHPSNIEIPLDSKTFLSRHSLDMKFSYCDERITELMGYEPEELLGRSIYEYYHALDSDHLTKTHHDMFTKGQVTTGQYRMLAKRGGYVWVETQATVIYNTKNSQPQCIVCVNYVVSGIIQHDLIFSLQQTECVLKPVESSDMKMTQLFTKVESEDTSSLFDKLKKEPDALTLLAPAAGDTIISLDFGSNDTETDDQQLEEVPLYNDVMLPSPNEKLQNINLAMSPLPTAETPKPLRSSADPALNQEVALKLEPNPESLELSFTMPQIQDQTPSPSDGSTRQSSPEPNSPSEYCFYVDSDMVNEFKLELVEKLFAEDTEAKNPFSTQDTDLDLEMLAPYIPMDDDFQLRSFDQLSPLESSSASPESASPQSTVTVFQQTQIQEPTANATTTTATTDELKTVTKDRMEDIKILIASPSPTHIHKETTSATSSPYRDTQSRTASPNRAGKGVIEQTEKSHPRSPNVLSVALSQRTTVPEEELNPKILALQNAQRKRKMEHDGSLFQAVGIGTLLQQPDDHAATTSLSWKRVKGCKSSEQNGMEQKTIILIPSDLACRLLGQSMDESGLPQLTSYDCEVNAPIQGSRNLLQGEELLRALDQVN
Outline: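 Measures endogenous transcription-factor activity through cis-regulated reporter mRNA in HepG2. Cells dosed 24 h; transcripts quantified by RT-PCR with 6-FAM-labelled products separated by capillary electrophoresis; DMSO serves as negative control.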

[5] = target: Hepatocyte nuclear factor 6 (Homo sapiens) (UniProt Q9UBC0); assay: ATG_HNF6_CIS: Attagene CIS-FACTORIAL HepG2 Assay for human Hepatocyte Nuclear Factor 6 (HNF6) (AID 2282952); details: HepG2 Attagene cis-factorial HNF6 reporter transcription; actives raise or lower the signal
Chain of Hepatocyte nuclear factor 6 (Homo sapiens) (Q9UBC0 whole entry, looked up, the tested form may be a part): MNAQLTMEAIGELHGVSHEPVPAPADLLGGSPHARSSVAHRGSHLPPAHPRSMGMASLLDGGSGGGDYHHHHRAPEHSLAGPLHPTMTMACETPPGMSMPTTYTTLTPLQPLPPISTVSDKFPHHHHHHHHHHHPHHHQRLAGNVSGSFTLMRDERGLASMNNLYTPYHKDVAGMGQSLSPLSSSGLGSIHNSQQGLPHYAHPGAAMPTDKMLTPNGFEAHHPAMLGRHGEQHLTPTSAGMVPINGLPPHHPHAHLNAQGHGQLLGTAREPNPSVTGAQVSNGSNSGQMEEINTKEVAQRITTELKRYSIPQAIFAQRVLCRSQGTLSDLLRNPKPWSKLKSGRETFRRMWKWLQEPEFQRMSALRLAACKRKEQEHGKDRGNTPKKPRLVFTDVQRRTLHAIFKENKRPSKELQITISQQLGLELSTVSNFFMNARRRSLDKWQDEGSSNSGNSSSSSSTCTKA
Outline: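 First, HepG2 cells were transfected with the multiplexed cis reporter library and dosed with chemical for 24 h. Next, RNA was reverse-transcribed, PCR-amplified and fluorescently labelled. Finally, HpaI-digested fragments were read by capillary electrophoresis.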

[6] = target: Heat shock factor protein 1 (Homo sapiens) (UniProt Q00613); assay: ATG_HSE_CIS: Attagene CIS-FACTORIAL HepG2 Assay for human Heat Shock Transcription Factor 1 (HSE) (AID 2282953); details: HepG2 HSE cis-reporter, Attagene RNA transcription; actives raise or lower the signal
Chain of Heat shock factor protein 1 (Homo sapiens) (Q00613 whole entry, looked up, the tested form may be a part): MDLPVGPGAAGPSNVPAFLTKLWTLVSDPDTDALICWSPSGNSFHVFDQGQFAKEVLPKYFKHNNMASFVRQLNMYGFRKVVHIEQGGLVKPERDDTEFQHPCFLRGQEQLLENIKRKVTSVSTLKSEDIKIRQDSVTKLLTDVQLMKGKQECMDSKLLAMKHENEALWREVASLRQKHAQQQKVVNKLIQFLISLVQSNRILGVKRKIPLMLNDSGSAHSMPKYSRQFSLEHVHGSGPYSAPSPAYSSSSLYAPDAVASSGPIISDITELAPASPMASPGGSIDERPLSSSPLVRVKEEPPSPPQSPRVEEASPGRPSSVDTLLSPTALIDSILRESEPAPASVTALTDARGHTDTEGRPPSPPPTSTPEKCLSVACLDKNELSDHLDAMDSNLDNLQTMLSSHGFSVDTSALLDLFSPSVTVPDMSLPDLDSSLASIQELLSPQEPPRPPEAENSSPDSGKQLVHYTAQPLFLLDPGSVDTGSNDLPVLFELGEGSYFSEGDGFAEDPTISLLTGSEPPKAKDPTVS
Outline: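 Read-out: fluorescence of reporter-specific RT-PCR fragments separated by capillary electrophoresis. HepG2 carrying transfected cis-element reporter units; 24 h dosing; activity fitted in both directions relative to DMSO baseline.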

[7] = ATG_MRE_CIS: Attagene CIS-FACTORIAL HepG2 Assay for human Metal Responsive Element (MRE) (AID 2282954); details: HepG2 MRE cis-reporter transcription, Attagene multiplex; actives raise or lower the signal
Outline: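 Readout: capillary electrophoresis of 6-FAM-labelled, HpaI-digested RT-PCR reporter products. System: HepG2 cells carrying transient multiplexed cis reporters, dosed 24 h. Analysis: bidirectional fit, DMSO baseline.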

[8] = ATG_PBREM_CIS: Attagene CIS-FACTORIAL HepG2 Assay for human Phenobarbital-responsive Enhancer Module (PBREM) (AID 2282955); details: HepG2 PBREM cis-reporter, Attagene multiplexed transcription; actives raise or lower the signal
Outline: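 Fluorescence of labelled reporter cDNA fragments, resolved by capillary electrophoresis, gives mRNA induction in transfected HepG2 cells treated for 24 h; DMSO serves as negative control and baseline.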

[9] = target: Paired box protein Pax-6 (Homo sapiens) (UniProt P26367); assay: ATG_Pax6_CIS: Attagene CIS-FACTORIAL HepG2 Assay for human Paired Box 6 (PAX6) (AID 2282956); details: HepG2 CIS-FACTORIAL PAX6 reporter transcription, RNA readout; actives raise or lower the signal
Chain of Paired box protein Pax-6 (Homo sapiens) (P26367 whole entry, looked up): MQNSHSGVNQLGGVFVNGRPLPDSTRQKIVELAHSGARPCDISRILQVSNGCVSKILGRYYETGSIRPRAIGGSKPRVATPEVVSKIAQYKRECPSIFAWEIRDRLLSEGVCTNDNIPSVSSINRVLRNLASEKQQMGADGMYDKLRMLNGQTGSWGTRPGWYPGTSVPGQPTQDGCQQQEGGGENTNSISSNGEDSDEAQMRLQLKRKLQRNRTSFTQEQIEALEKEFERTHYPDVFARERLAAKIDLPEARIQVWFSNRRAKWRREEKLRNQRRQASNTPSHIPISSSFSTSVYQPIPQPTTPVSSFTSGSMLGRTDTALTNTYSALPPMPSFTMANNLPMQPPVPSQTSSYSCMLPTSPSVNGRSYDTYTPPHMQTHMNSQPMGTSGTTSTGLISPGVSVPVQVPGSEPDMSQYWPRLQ
Outline: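 Read-out is reporter transcript level, measured by RT-PCR with fluorescent primer extension and capillary electrophoresis after 24 h dosing of transfected HepG2 cells. Activity in either direction fitted relative to DMSO control.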

[10] = ATG_PXRE_CIS: Attagene CIS-FACTORIAL HepG2 Assay for human Pregnane X Receptor Element (PXRE) (AID 2282957); details: HepG2 Attagene CIS-FACTORIAL PXRE reporter, mRNA; actives raise or lower the signal
Outline: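 After a 24 h chemical incubation, total RNA from transfected HepG2 cells was reverse-transcribed and reporter cDNA amplified, FAM-labeled, HpaI-digested and sized by capillary electrophoresis. DMSO served as baseline for bidirectional curve fitting.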

[11] = ATG_PPRE_CIS: Attagene CIS-FACTORIAL HepG2 Assay for human Peroxisome Proliferator-activated Response Element (PPRE) (AID 2282958); details: HepG2 PPRE cis-element reporter, Attagene transcription factor profiling; actives raise or lower the signal
Outline: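 Cells are first transfected transiently with the multiplexed reporter library, then dosed for 24 h. Total RNA is reverse-transcribed, amplified, fluorescently end-labeled and HpaI-cut before capillary electrophoresis; activity is fitted bidirectionally against DMSO controls.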

[12] = ATG_RORE_CIS: Attagene CIS-FACTORIAL HepG2 Assay for human RAR-related Orphan Receptor Element (RORE) (AID 2282959); details: HepG2 Attagene cis-factorial RORE reporter, mRNA; actives raise or lower the signal
Outline: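 Cells were HepG2 carrying transfected cis-regulated reporter constructs, dosed for 24 hours. Total RNA was reverse-transcribed and reporter cDNA amplified, fluorescently labeled and sized by capillary electrophoresis. Activity was fitted bidirectionally relative to DMSO.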

[13] = ATG_Sox_CIS: Attagene CIS-FACTORIAL HepG2 Assay for human SRY-box transcription factor (SOX) (AID 2282960); details: HepG2 Attagene cis-factorial SOX reporter, mRNA; actives raise or lower the signal
Outline: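 Transient MRTU transfection of HepG2; 24 h compound incubation; TriZol RNA, oligo(dT) RT, PCR, 6-FAM primer extension, HpaI cut, CE. Bidirectional fit, DMSO = baseline.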

[14] = target: Transcription factor Sp1 (Homo sapiens) (UniProt P08047); assay: ATG_Sp1_CIS: Attagene CIS-FACTORIAL HepG2 Assay for human Specificity Protein 1 (Sp1) (AID 2282961); details: HepG2 Sp1 cis-reporter transcription, actives raise or lower the signal
Chain of Transcription factor Sp1 (Homo sapiens) (P08047 whole entry, looked up): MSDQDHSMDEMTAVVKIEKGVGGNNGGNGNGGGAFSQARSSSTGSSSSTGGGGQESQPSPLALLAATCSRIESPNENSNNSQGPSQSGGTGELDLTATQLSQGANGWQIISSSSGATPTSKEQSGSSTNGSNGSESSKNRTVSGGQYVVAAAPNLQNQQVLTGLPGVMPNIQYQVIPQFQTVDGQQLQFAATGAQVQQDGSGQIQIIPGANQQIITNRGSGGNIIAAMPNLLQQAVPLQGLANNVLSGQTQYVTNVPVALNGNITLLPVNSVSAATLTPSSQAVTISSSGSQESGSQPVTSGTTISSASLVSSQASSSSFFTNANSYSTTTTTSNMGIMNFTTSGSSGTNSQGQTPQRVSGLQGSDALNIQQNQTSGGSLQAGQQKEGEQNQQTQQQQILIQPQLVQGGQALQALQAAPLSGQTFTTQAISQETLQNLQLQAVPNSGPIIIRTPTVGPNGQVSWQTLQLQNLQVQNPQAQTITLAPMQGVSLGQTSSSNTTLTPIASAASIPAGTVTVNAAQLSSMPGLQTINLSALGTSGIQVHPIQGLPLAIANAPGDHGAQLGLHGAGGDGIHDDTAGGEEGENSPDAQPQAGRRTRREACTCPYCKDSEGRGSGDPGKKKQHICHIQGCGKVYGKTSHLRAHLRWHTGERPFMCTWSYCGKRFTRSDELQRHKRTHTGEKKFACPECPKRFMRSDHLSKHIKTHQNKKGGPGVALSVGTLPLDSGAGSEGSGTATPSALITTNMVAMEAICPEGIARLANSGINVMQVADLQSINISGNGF
Outline: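 Endogenous Sp1 activity was gauged in human liver HepG2 cells bearing transfected reporter units under a cis-regulating promoter. After 24 h dosing, reporter mRNA was quantified by RT-PCR with capillary electrophoresis, and activity fitted bidirectionally versus DMSO.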

[15] = ATG_SREBP_CIS: Attagene CIS-FACTORIAL HepG2 Assay for human Sterol Regulatory Element Binding (SREBP) (AID 2282962); details: HepG2 Attagene cis-factorial SREBP reporter, mRNA; actives raise or lower the signal
Outline: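 Endogenous SREBP activity read as cis-element-driven reporter transcript in transiently transfected HepG2, 24 h post-dosing; quantified via RT-PCR plus capillary electrophoresis of fluorescent fragments. Gain or loss of signal fitted relative to DMSO baseline.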

[16] = target: Signal transducer and activator of transcription 3 (Homo sapiens) (UniProt P40763); assay: ATG_STAT3_CIS: Attagene CIS-FACTORIAL HepG2 Assay for human Signal Transducer and Activator of Transcription 3 (STAT3) (AID 2282963); details: HepG2, Attagene cis-factorial STAT3 reporter transcription; actives raise or lower the signal
Chain of Signal transducer and activator of transcription 3 (Homo sapiens) (P40763 whole entry, looked up): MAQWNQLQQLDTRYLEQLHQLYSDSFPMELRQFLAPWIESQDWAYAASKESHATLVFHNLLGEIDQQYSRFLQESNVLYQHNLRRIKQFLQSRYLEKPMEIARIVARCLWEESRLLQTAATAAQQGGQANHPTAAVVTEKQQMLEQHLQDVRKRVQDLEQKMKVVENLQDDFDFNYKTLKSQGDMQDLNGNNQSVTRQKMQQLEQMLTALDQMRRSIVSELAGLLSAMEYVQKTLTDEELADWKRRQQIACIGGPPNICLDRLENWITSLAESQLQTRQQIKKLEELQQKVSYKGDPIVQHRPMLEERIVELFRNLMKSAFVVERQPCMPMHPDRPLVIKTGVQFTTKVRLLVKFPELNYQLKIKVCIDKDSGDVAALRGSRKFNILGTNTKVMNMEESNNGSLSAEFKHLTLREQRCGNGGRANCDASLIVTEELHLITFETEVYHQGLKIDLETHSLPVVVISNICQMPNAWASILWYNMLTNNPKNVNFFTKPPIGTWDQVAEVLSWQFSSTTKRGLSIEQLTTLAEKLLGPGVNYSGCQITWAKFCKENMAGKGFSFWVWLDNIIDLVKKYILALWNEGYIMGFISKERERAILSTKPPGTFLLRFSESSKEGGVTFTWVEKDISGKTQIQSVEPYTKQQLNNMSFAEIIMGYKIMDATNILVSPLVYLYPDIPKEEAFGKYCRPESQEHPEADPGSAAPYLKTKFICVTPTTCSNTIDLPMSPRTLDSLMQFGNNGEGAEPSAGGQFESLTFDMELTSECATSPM
Outline: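 Uses human liver HepG2 transiently carrying cis-regulated reporter transcription units. Following 24 h dosing, reporter mRNA induction was detected by RT-PCR and capillary electrophoresis, analysed bidirectionally versus DMSO.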

[17] = ATG_TA_CIS: Attagene CIS-FACTORIAL HepG2 Assay for human TA Basal Promoter (AID 2282964); details: HepG2 Attagene CIS-factorial TA basal promoter reporter; actives raise or lower the signal
Outline: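 Transfected HepG2, 24 h compound exposure; RNA → RT-PCR → FAM primer extension → HpaI cut → CE fluorescence. Gain/loss-of-signal fitted against DMSO negative control. Background-control readout.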

[18] = ATG_TCF_b_cat_CIS: Attagene CIS-FACTORIAL HepG2 Assay for human T-Cell-Factor with beta-catenin (TCF/b-cat) (AID 2282965); details: HepG2 TCF/beta-catenin cis-reporter transcription, actives raise or lower the signal
Outline: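 In this cis-format system, transfected HepG2 cells report endogenous transcription factor activity. Readout after 24 h exposure is reporter transcript abundance from RT-PCR and capillary electrophoresis, analysed for gain or loss of signal versus DMSO.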

[19] = ATG_TAL_CIS: Attagene CIS-FACTORIAL HepG2 Assay for human TAL Basal Promoter (AID 2282966); details: HepG2 Attagene cis-factorial TAL promoter reporter; actives raise or lower the signal;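 further: background control endpoint measuring basal TAL promoter reporter mRNA not a specific factor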
Outline: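 Basal-promoter background-control endpoint from a multiplexed HepG2 reporter panel. Cells were exposed 24 h, then reporter mRNA was read by RT-PCR/CE fluorescence and fitted in both directions relative to DMSO.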

Measured: AC50

CCN1CCC2(CC1)COc1cc3c(cc12)N(C(=O)c1ccc(-c2ccc(-c4nnc(C)o4)cc2C)cc1)CC3
active: [18] 6.25 µM
inactive: all other assays above

COc1cc2c(cc1OC)[C@@]13CCN4CC5=CCO[C@H]6CC(=O)N2[C@H]1[C@H]6[C@H]5C[C@H]43
active: [4] 30.3 µM | [10] 36.6 µM
not listed: [11] | [19]
inactive: all other assays above
